Compound activity from PubChem.
An excerpt weighted towards active compounds, which were near 2.7% of everything screened.
pPAFAH FP inh: pPAFAH (human) enzyme inhibition. Q13093. recombinant pPAFAH, FP-rhodamine probe fluorescence polarization. inhibition, % at 3.39 µM. 1.5% of 330,000 active;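 active = inhibition above the mean inhibition across the screen plus 3 SD, cut at about 25% in these data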;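 note: inhibitors block binding of the rhodamine activity-based probe so polarization drops; 0% = enzyme with DMSO and 100% = wells lacking pPAFAH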
Target sequence (Q13093 whole entry, looked up): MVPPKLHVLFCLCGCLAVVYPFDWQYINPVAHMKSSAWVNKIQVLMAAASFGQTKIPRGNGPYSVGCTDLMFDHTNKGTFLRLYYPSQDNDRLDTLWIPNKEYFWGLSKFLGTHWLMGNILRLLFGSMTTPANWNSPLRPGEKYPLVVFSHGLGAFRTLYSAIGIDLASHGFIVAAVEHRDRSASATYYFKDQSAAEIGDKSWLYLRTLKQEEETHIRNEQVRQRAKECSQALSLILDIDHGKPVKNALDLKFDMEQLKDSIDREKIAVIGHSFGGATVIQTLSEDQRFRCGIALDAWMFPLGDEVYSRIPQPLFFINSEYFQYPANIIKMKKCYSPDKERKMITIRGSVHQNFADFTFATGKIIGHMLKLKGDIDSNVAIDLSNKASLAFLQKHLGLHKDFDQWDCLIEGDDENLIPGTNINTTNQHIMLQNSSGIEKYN
PAFAH2 inh: PAFAH2 (human) inhibition; Q99487; recombinant PAFAH2, FP-rhodamine activity probe, fluorescence polarization; inhibition, % at 3.39 µM; 0.99% of 340,000 active; AID 492956;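 active = inhibition above the mean over all tested compounds plus 3 SD, cut at about 30% in these data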;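 note: inhibitors block probe labeling of enzyme so polarization drops; 0% = enzyme with DMSO and 100% = wells lacking PAFAH2 protein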
PAFAH1B3 FP inh: blocks human PAF acetylhydrolase 1B catalytic subunit 3; Q15102; recombinant PAFAH1B3, FP-rhodamine probe, fluorescence polarization; inhibition, % at 3.39 µM; 0.28% of 340,000 active;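 active = inhibition above the screen-wide average of all tested compounds plus 3 SD, cut at about 25% in these data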;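 note: 0% = enzyme with DMSO only and 100% = wells lacking PAFAH1B3 protein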
Target sequence (Q15102 whole entry, looked up): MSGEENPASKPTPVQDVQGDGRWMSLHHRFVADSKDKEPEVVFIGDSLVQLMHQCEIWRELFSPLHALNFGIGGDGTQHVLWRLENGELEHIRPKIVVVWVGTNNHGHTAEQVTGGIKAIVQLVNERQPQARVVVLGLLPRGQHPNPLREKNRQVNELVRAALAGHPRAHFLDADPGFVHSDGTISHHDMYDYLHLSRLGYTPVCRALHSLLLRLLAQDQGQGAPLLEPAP
TCR-CD3 inh: blocks the human TCR-CD3 interaction; inhibition, % at 9.4 µM; 0.37% of 360,000 active; TAMRA-labeled TCR probe fluorescence, biochemical; in the data active = inhibition above about 19%;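 note: recombinant mutant TCR 2C K166C tagged with TAMRA read by polarization; 0% = receptor in buffer alone and 100% = receptor with positive control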
PAFAH1B2 FP inh: blocks human PAF acetylhydrolase 1b catalytic subunit 2. recombinant PAFAH1B2, FP-rhodamine activity probe, fluorescence polarization. inhibition, % at 3.39 µM. 1.2% of 340,000 active;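 active = inhibition above the mean of all tested compounds plus 3 SD, cut at about 24% in these data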;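 note: 0% = enzyme with DMSO and 100% = wells lacking PAFAH1B2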
* marks the source's active call; other numbers are inactive results; nt = not tested or not shown.

SMILES | pPAFAH FP inh | PAFAH2 inh | PAFAH1B3 FP inh | TCR-CD3 inh | PAFAH1B2 FP inh
CCCc1cc(=O)[nH]c(SCC(=O)N2CCc3ccccc3C2)n1 | -1 | -2 | -2 | -3 | 4
O=C(CSc1nnc(CNc2ccc(Cl)cc2)o1)Nc1nc2c(s1)CCCC2 | 22 | 12 | 6 | -2 | 24*
Cc1cccc(Nc2nnc(SC/C(O)=C(\C#N)c3nc4ccccc4[nH]3)s2)c1C | 28* | 11 | 9 | -2 | 21
COc1ccccc1N1CCN(C(=O)c2ccc3c(=O)n(Cc4ccc5c(c4)OCO5)c(=O)[nH]c3c2)CC1 | -5 | 1 | 1 | nt | 2
CC(=O)C1C(=O)c2c(cccc2[N+](=O)[O-])C1=Nc1ccc(S(N)(=O)=O)cc1 (stereo not given) | 25* | 39* | 35* | 9 | 23
CC1CCC2(CC1)SCC(=O)N2c1ccc(F)cc1 (stereo not given) | 3 | -3 | -2 | -5 | 25*
CCN(CC)c1ccc(NC2CC(=O)N(CCc3ccc(OC)cc3)C2=O)cc1 (stereo not given) | 28* | 5 | 9 | 6 | 3
O=C(COC(=O)c1c[nH]c2ccccc12)NCc1ccccc1 | nt | nt | nt | 2 | nt
O=c1[nH]c(CCl)nc2cc(-c3ccc(F)cc3)sc12 | 12 | 0 | 3 | 7 | 29*
CN1CCN(S(=O)(=O)c2ccc(N3CCN(c4ccc(O)cc4)CC3)c([N+](=O)[O-])c2)CC1 | 4 | 4 | -9 | -1 | 16
CCC(=O)Nc1cc(C(=O)OCC(=O)c2ccc(Cl)cc2Cl)ccc1C | 4 | 17 | 11 | 3 | 7
CCc1ccc(NC(=O)c2ccccc2NC(=O)C2CCCO2)cc1 (stereo not given) | 9 | -6 | -3 | 7 | 2
COc1cc(/C=C2\C(=O)N(c3ccc(NC(C)=O)cc3)N=C2c2ccccc2)ccc1O | 8 | 4 | 1 | -11 | 4
COC(=O)c1c(-c2ccc(OC)cc2)c2c(c3c4cc(F)ccc4n(S(=O)(=O)c4ccc(C)cc4)c13)C(=O)N(C)C2 | nt | nt | nt | 2 | nt
O=C(CC(c1ccccc1)(c1ccccc1)c1ccccc1)N[C@@H](Cc1ccccc1)C(=O)O | 7 | 0 | 4 | 5 | 25*
COc1cc(C(=O)NN=C2c3ccccc3-c3ccccc32)cc(OC)c1OC | nt | nt | nt | 3 | nt
COc1cc2nc(-c3ccccc3C)oc(=O)c2cc1OC | 1 | 6 | 10 | 4 | 1
COc1ccc(-c2cc(NC=O)c3ncc(-c4ccc(OC)c(OC)c4)n3c2)cc1 | nt | nt | nt | -25 | nt
CCOc1cc(C(=O)Nc2cc(C(=O)OC)ccc2C)ccc1OCC(=O)N1CCOCC1 | 2 | -7 | -5 | 4 | 2
Cc1ccccc1NC(=O)Cc1nc(CN(C)CC(=O)Nc2cccc(F)c2)cs1 | -1 | -2 | 0 | 0 | 0
CSCCC(NC(=O)OCc1ccccc1)NC(=O)OCc1ccccc1 | nt | nt | nt | -2 | nt
COc1ccc(NC(=O)COC(=O)CCC2CCCCC2)cc1 | 32* | 32* | 4 | -3 | 12
CC(Sc1nc2ccccc2s1)C(=O)N(C)Cc1ccccc1 (stereo not given) | 5 | -8 | -1 | -6 | 2
C/C(=N\NC(=O)c1cc(C)nc2ccccc12)c1ccco1 | 0 | 5 | 9 | 6 | 0
O=C(CNC(=O)N1CC(=O)Nc2ccccc21)NCCc1cccc(F)c1 | -1 | 9 | -1 | 4 | 5
SMILES | pPAFAH FP inh | PAFAH2 inh | PAFAH1B3 FP inh | TCR-CD3 inh | PAFAH1B2 FP inh
Cc1ncc(CSc2nccc(=O)[nH]2)c(CO)c1O | 2 | -4 | 0 | -5 | 6
O=C(COC(=O)c1ccc([N+](=O)[O-])o1)NC1CCCCC1 | 12 | 29 | 15 | 7 | 8
O=S(=O)(NOCc1ccc(Cl)cc1)c1ccc(Cl)cc1 | 29* | 15 | 7 | -3 | 56*
O=C(Nc1ccc(Cl)cc1N1CCOCC1)C1CCCO1 (stereo not given) | 3 | 4 | 3 | 3 | 0
O=C1C(=Cc2ccco2)C(=O)c2ccccc21 | 28* | 7 | 8 | 3 | 4
Cc1ccc(C(=O)N2CCCC(N(C)Cc3ccccc3)C2)s1 (stereo not given) | nt | 5 | 11 | 0 | 4
O=C(O)c1oc2ccccc2c1CSc1ccc(Cl)cc1 | 2 | -1 | 4 | -1 | 29*
O=C1NN(c2ccccc2)C(=O)/C1=C\c1ccc(-c2cc([N+](=O)[O-])ccc2O)o1 | nt | 30* | 33* | 0 | 13
CCCCNc1c(-c2cccc(-c3cc(C(C)=O)cs3)c2)nc2cc(C)ccn12 | 33* | 5 | 10 | 2 | 7
CCC(C(=O)c1ccc2ncccc2c1)c1ccccc1 (stereo not given) | 2 | 10 | 10 | -2 | 25*
CC(Nc1cccc([N+](=O)[O-])c1)C(=O)Nc1ccc(S(=O)(=O)N2CCCC2)cc1 (stereo not given) | nt | 4 | 6 | 12 | 4
C[C@H](CO)N1C[C@H](C)[C@@H](CN(C)S(=O)(=O)c2ccccc2)Oc2c(NC(=O)Nc3ccc(C(F)(F)F)cc3)cccc2C1=O | 12 | -29 | -11 | 0 | 26*
C[C@@H]1CN([C@@H](C)CO)C(=O)c2cc(NS(=O)(=O)c3cccs3)ccc2O[C@H]1CN(C)Cc1ccc(C(F)(F)F)cc1 | 27* | 4 | 9 | 9 | 5
N#Cc1c(-c2cccc(F)c2)cc(-c2ccccc2)nc1Br | 2 | -4 | 11 | 4 | -2
COc1ccc(CCNC(=O)C2CC3Cn4c(nc5ccccc54)C3N2c2ccccc2)cc1 (stereo not given) | 4 | 8 | 11 | -3 | -4
CN(CC(=O)Nc1ccc(F)cc1)C(=O)c1cccc(NS(=O)(=O)c2ccccc2)c1 | 29* | -3 | -1 | 11 | 0
CCC(C)[C@H]1CNCCN1CCc1cccc2ccccc12 (stereo not given in full) | 5 | 6 | 0 | -4 | 4
CCOC(=O)c1c(C)[nH]c(C(=O)NCC(c2ccco2)N2CCCCC2)c1C (stereo not given) | 1 | 3 | 2 | 2 | 4
Nc1cccc2c(O)cccc12 | 10 | 44* | 35* | -10 | 17
